This is a sample that favours compounds with a hit; in the whole collection about 22% have one here.
Cycloheximide cs – counter-screen hit for Shiga toxin inhibitors, cycloheximide; cell reporter, cycloheximide protein synthesis inhibition counterscreen; max response, %; hit rate 12% among 300,000; AID 2314; in the data active = max response mostly above about 13%, no sharp cut-off; inactive = mostly below about 14%; note: read at 38.3 µM for the half of the compounds with a filed dose; 0% is about no effect
Pf growth 48h – P. falciparum growth inhibition at 48 hours (one generation); P. falciparum luciferase growth in erythrocytes, 48 h; Potency, µM (titrated, usually from 28.7 µM), inactives show top-dose activity change, negative = inhibition, usual class: inhibitors; hit rate 5.9% among 310,000; note: potency is the fitted concentration of half-maximal effect; % is set by controls: 0 for no effect and ±100 for the full control effect
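Parasite viability was followed by luminescence of a genomically integrated firefly luciferase. Cultures held 0.1% parasitemia at 2% hematocrit (final), incubated under 5% CO2 at 37 C.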
Shiga toxin inh – blocks Shiga toxin action in Vero cells. AID 2315. inhibition, % at 38.7 µM. hit rate 9.2% among 290,000. Vero cells, Shiga toxin protein synthesis inhibition reporter; in the data active = inhibition mostly above about 28%, no sharp cut-off; inactive = mostly below about 43%; note: 0% is about no effect
LmPK inhibitor – LmPK (Leishmania mexicana) enzyme inhibition; hit rate 0.37% among 290,000; Potency, µM (doses to about 57.5 µM), for inactives: at the top dose activity change, negative = inhibition, most hits filed as inhibitors; purified LmPK, Kinase-Glo ATP luminescence, 1 h; AID 1721; note: potency is the fitted concentration of half-maximal effect; % is set by controls: 0 for no effect and ±100 for the full control effect
Target sequence (Q27686 whole entry, looked up): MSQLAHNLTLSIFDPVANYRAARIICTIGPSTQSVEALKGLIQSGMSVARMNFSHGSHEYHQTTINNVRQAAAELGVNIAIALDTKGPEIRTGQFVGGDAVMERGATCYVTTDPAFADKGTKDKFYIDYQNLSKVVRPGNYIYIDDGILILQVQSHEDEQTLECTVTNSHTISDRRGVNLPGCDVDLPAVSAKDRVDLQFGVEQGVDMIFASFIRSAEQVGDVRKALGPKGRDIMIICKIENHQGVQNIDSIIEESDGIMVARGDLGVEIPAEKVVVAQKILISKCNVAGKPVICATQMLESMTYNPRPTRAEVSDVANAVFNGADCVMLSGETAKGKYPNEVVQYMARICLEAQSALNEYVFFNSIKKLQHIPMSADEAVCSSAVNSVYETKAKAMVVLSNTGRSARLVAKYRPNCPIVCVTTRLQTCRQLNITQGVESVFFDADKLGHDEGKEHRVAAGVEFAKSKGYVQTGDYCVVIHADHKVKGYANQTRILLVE
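qHTS format; LmPK 0.1 nM; substrates PEP 0.5 mM and ADP 0.1 mM. One-hour room-temperature incubation, then coupled luciferase luminescence; 0.5 nM enzyme wells mark activation.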
Pf growth 96h – P. falciparum growth inhibition at 96 hour, primary screen for plastid delayed-death inhibitors. P. falciparum luciferase reporter growth, 96 h. hit rate 6.9% among 320,000. Potency, µM (top dose mostly 28.7 µM), for inactives: at the top dose activity change, negative = inhibition, hits mostly inhibitors; note: potency is the fitted concentration of half-maximal effect; % is set by controls: 0 for no effect and ±100 for the full control effect
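Delayed-death screen, second-generation endpoint: infected erythrocytes, 2% hematocrit, 0.05% parasitemia final; 96 hours at 37 C, 5% CO2; luciferase detection reagent; luminescence decrease equals reduced growth.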
* marks the source's active call; other numbers are inactive results; ? = inconclusive; nt = no result shown; [ ] = remark or other dose. Unless noted, calls come from the whole dose curve; as a rule, active = well fitted inhibition curve with a large enough effect; inconclusive = small, poorly fitted or top-dose-only effect, or another doubt; inactive = no such curve, though single readings can be large or run the other way.

SMILES	Cycloheximide cs	Pf growth 48h	Shiga toxin inh	LmPK inhibitor	Pf growth 96h
NS(=O)(=O)OCc1ccc(C(F)(F)F)cc1	-3	51%	2	1%	0%
CCN(CC(=O)Nc1cc(Cl)ccc1C)C(=O)Cc1sc(C)nc1-c1ccc(F)cc1	nt	?	nt	nt	4.7µM*
O=C1CSC(c2cccnc2)N1Cc1ccc(Cl)cc1 (stereo not drawn)	-3	0%	-16	-3%	20%
C=CCn1c(N)c(C(=O)NCCC2=CCCCC2)sc1=S	49*	15%	106*	2%	-22%
COc1ccc(/C=N/Nc2cc(C)nc(N3CCOCC3)n2)cc1	2	61%	5	-2%	2%
CCC(C)(C)n1nnnc1C(c1cc2cc(OC)ccc2[nH]c1=O)N1CCc2ccccc21 (stereo not drawn)	-3	10µM*	-5	-2%	3%
CCCCC(=O)Nc1cccc(C(=O)Nc2ccccc2C(=O)O)c1	6	3%	25	-11%	3%
COc1ccc(NS(=O)(=O)c2ccc(C)c(C(=O)NCC(c3ccco3)N(C)C)c2)cc1 (stereo not drawn)	nt	-6%	nt	nt	-22%
O=C(/C=C/c1ccc(S(=O)(=O)NCc2ccco2)cc1)NCc1cccc(Cl)c1	29*	-11%	46*	-1%	?
C=CCn1c(SCc2ccccc2C#N)nnc1-c1cc(Br)ccc1O	-5	2.3µM*	3	1%	-1%
O=C(COc1cccnc1[N+](=O)[O-])c1c[nH]c2ccccc12	20*	6%	26	0%	16%
Cc1ccc(C(=O)CSc2nnc(-c3c[nH]c4ccccc34)o2)cc1	-1	7%	2	1%	46%
COC(=O)c1ccc(C(NC(=O)c2cccnc2)NC(=O)c2cccnc2)cc1	30*	154%	66*	-4%	34%
C[C@H]1C=C(C(=O)NCc2ccccc2)O[C@@H](OCc2ccc(CO)cc2)C1	6	-1%	-8	5%	?
CCn1c2ccccc2c2cc(NC(=O)C(C)Oc3ccc(OC)cc3)ccc21 (stereo not drawn)	1	?	-3	5%	5.9µM*
O=C(N/N=C1\CCCc2c1[nH]c1ccc([N+](=O)[O-])cc21)c1ccncc1	4	50%	25	7%	8%
O=C(O)c1cccc(-n2cc(-c3cccc(C(F)(F)F)c3)cn2)c1	54*	231%	118*	2%	341%
COc1ccccc1NS(=O)(=O)c1cccc(C(=O)N/N=C(\C)c2ccc3c(c2)OCCO3)c1	8	-28%	13	2%	?
CC(NC(=O)CN1CCN(S(=O)(=O)c2ccc(Br)cc2)CC1)c1ccccc1 (stereo not drawn)	nt	?	nt	nt	-5%
CCOC(=O)CCCSc1nnc(CCCCCN2C(=O)c3cccc4cccc(c34)C2=O)o1	5	?	1	6%	1.9µM*
Cc1cc(Cl)ccc1OCCCC(=O)N1CCCCC1	35*	nt	37	4%	?
COc1ccc(C(=O)C2CCCN(C(=O)c3noc4c3CCCC4)C2)c(C)c1 (stereo not drawn)	1	3%	-6	8%	?
CCOc1cc(CN2CCN(C(=O)c3cccc4ccccc34)CC2)ccc1OC	1	8.3µM*	-13	1%	?
NC(=O)NC(=O)c1nccnc1C(=O)O	-2	20%	-5	-1%	101%
CCC(C)c1ccc(O)c(NC(=S)NC(=O)c2cccnc2)c1 (stereo not drawn)	12	?	-1	9%	26%
SMILES	Cycloheximide cs	Pf growth 48h	Shiga toxin inh	LmPK inhibitor	Pf growth 96h
CCOC(=O)c1sc(N)nc1C(C)(C)C	-2	-4%	-13	2%	4%
Cc1ccccc1C(=O)Nc1ccc(N2CCN(C)CC2)nc1	22*	63%	52	-12%	106%
O=C(Nc1ccc(-c2cn3ccsc3n2)cc1)c1ccc(F)c(S(=O)(=O)N2CCOCC2)c1	17	0%	19	0%	9.3µM*
O=C1CC(C(=O)N2CCN(c3ccccn3)CC2)CN1Cc1ccccc1Cl (stereo not drawn)	nt	?	nt	nt	-5%
COc1ccc(-n2nc3ccc(NS(C)(=O)=O)cc3n2)cc1Cl	9.6*	55%	35*	-5%	26%
O=[N+]([O-])O[C@H]1CO[C@H]2[C@@H]1OC[C@H]2O	-4	-2%	1	nt	1%
Cc1csc(CNC(=O)C2CCC(=O)N(CCc3cccc(F)c3)C2)n1 (stereo not drawn)	-5	-2%	-3	-2%	-19%
Cc1ccc(Nc2nc(N)c([N+](=O)[O-])c(NCc3ccco3)n2)cc1C	67*	-81%	54*	1%	?
O=c1c(-c2cc3ccccc3o2)[n+]([O-])c2ccccc2n1OCc1ccccn1	48*	111%	101*	-6%	322%
Cc1cc(C)nc(CCNC(=O)c2cc(COc3ccccc3)on2)n1	36*	-12%	56*	-8%	?
COc1ccc(-n2c(Cn3c(=O)sc4ccccc43)nnc2SC)cc1	-2	3%	-1	3%	1.9µM*
CC(C)(C)c1ccc(C(=O)NCCC(=O)N2CCN(c3ncccn3)CC2)cc1	-1	-20%	5	8%	nt
CC(/C=C/c1ccccc1)=N/NC(=O)c1nc2nc(C)cc(C)n2n1	1	29%	29	-11%	58%
O=C(CN1C(=O)/C(=C/c2ccccc2F)Sc2ccccc21)NCC1CCCO1 (stereo not drawn)	2	-3%	10	-1%	-4%
CC(=O)N1CCC(C(=O)Nc2ccc3c(c2)CCC3)CC1	-3	85%	-16	-3%	?
CC1=C(C(=O)OC(C)(C)C)C(c2ccco2)C(C#N)=C(N)O1 (stereo not drawn)	-6	0%	-23	5%	2.1µM*
CC(=O)Nc1cccc(NC(=S)Nc2cccc(Cl)c2C)c1	7	6%	15	1%	13%[5.75 µM]
CN(C(=O)c1ccccc1C(=O)OCC(=O)c1ccc(Br)cc1)c1ccccc1	nt	?	nt	nt	12µM*
O=C(c1ccco1)N1CCN(c2ncnc3c2cnn3-c2ccccc2)CC1	25*	7%	41	4%	nt
Cc1ccc(SCC(=O)OC(C)C(=O)NCc2ccccc2)cc1 (stereo not drawn)	nt	41%	nt	nt	?
Cc1ccc(C(=O)Nc2nc(C)c(C(=O)N(C)C)s2)o1	37*	-3%	80*	?	11%
COc1cccc(NC(=S)N2CCn3c(nc4ccccc43)C2)c1	-3	-6%	12	-1%	36%
O=C(NCC1CCCO1)c1cc2cc(Cl)ccc2[nH]1 (stereo not drawn)	33*	13%	43*	-2%	1%
CCN1C(=O)[C@H]2[C@@H](c3ccc(C)cc3)N3C(=O)N(c4ccccc4)C(=O)[C@@]3(Cc3ccc(Cl)cc3)[C@H]2C1=O	-3	?	14	-1%	?
Cc1ccc(C)c(N2CCN(C(=O)c3ccc4nsnc4c3)CC2)c1	-4	?	-5	5%	-19%
CC(C)NC(=S)NC(=O)c1ccc(-c2ccccc2)cc1	11	?	26*	-2%	22%
O=C(c1ccco1)N1CCN(C(c2cccs2)c2nnnn2C2CCCC2)CC1 (stereo not drawn)	0	-16%	-6	1%	?
CC(C)n1nc(C(=O)NNC(=O)c2ccncc2)c2ccccc2c1=O	nt	?	nt	nt	-13%
